Our source for the growth values is PubChem BioAssay (NCI).

Molecules are shown by their SMILES. About 83,000 compounds went through this panel and 20% of them were active in at least one assay; those are over-represented in the sample as a whole.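 Interpretation: 100, growth as untreated; towards 0, rising growth inhibition; 0, no net growth; 0 to -100, cell death. Compounds scoring below 10 were considered active.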 Unmarked numbers belong to inactive results. The source made the active and inactive calls.

This experiment relates to MOLT-4 leukemia. Briefly: NCI-60 one-dose screen, 48 h (100 = growth as untreated, 0 = no growth, -100 = all killed). Particulars: 10 µM unless noted.
With `c1cnc2ccc3ncccc3c2c1`, the growth is 106%.

Take `CCCCCCCCCCSc1ncnc2nc[nH]c12`: the growth was 72.5%.

On to `Clc1ccc2c(Nc3ccc4oc(NCCN5CCCC5)nc4c3)ccnc2c1`, for which the growth was 66.6%.

As to `CCN(CC)CCCNCCCNc1cc(OC)cc2cccnc12`, the growth was 75.6%.

For the compound `CCCCCCCCCCCCNc1ncnc2[nH]ncc12`, the growth was 65.8%.

Consider `CCCCCCCC/C=C/CCCCCCCC1=NC(C)(C)CN1CCO`, for which the growth is -44.4% (active).

Consider `O=C(CN1CCCCC1)Sc1nnc2sc3ccccc3n12`, for which the growth is 98.1%.

With `c1cncc(CNc2ccccc2-c2nnc(Nc3ccc4c(c3)OCO4)o2)c1`, the growth is 18.6%.

As to `CC(=O)NC1(C(=O)O)CCCC1`, the growth was 109%.

`CCCCCCCCCCCCCCCCN=C(CC(=O)O)C(=O)O`: the growth is 79.4%.

Turning to `c1ccc(N2CCN(c3nncc4ccccc34)CC2)nc1`, the growth was 106%.

As for `O=c1[nH]c(Cl)nc2c1cnn2-c1ccccc1`, the growth was 47.6%.

As to `ClC1=C(Cl)C(Cl)=C(Cl)C1=C/C=C/c1ccccc1`, the growth is -23.5% (active).

Take `CN(CC(=O)N(Cc1ccc(C2CCCCC2)cc1)c1ccc(C(=O)O)cc1)S(=O)(=O)c1c(F)c(F)c(F)c(F)c1F`: the growth is -15.9% (active).

Take `COc1ccc(C2CC(c3cccc(Nc4ccnc5cc(Cl)ccc45)c3)=NN2C=O)cc1` (configuration not stated): the growth is 15.8%.

Take `CCCCCCCCCCCCCCCCCC1=NC(C)(C)CN1CCO`: the growth was -55.7% (active).

With `COc1ccc(CCN2CCCN3C2=Nc2ccccc2S3(=O)=O)cc1`, the growth was 24.7%.
